Experimental findings from publication PMC7862700, “An all-to-all approach to the identification of sequence-specific readers for epigenetic DNA modifications on cytosine” are described below.

Common to all, as to assay: DAPPL (digital affinity profiling via proximity ligation, sequencing); 10 mM Tris-HCl pH 7.5, 50 mM NaCl, 1 mM DTT, 4% glycerol, room temperature, 30 min; GST-TFs on glutathione beads, 16-mer random dsDNA library, 0.1% formaldehyde crosslink after washing; high values mean tight binding
One assay has as its target T1, FEV (Homo sapiens, UniProt Q99581 1-238).
T1 sequence: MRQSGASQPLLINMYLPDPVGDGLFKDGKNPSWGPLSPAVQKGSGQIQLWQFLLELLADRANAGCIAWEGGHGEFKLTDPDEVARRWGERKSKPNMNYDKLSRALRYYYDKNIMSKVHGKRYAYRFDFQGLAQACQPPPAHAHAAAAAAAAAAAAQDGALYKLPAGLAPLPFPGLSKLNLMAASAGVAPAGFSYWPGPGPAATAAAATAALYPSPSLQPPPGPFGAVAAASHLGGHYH
The note with it: protein: recombinant; tags: N-terminal GST; dsDNA, one strand shown. In short, it runs like this: (§1)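 Binding signal is each hexamer's read frequency for a factor divided by its frequency in the tag-only sample. The factors were GST-fused human transcription factors from yeast, captured on glutathione beads, DNA-barcoded and pooled with that sample. Pools were incubated with 200 nmole of a random double-stranded 16-mer DNA library in Tris/NaCl/DTT/glycerol buffer at room temperature for 30 min, then washed, crosslinked with 0.1% formaldehyde, proximity-ligated with BsaI/T4 ligase (1 h, 37 °C), PCR-amplified and sequenced on an Illumina NextSeq500.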

A further assay addresses ETV5 (Homo sapiens, UniProt P41161 1-510). The note with it: protein: recombinant; tags: N-terminal GST; dsDNA, one strand shown. The procedure, abridged: as §1
A further assay addresses HSF1 (Homo sapiens, UniProt Q00613 1-529). To be noted: protein: recombinant; tags: N-terminal GST; chain copies: 3; dsDNA, one strand shown. In short, it runs like this:
as §1

Another assay addresses T2, SPIC (Homo sapiens, UniProt Q8N5J4 1-248).
T2 sequence: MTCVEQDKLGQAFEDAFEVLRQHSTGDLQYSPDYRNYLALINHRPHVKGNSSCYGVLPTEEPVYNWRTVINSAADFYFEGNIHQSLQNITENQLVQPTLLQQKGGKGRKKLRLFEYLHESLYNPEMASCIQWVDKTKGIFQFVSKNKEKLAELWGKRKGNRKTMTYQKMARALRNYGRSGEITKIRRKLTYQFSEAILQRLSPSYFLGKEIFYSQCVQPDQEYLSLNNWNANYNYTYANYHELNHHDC
To be noted: protein: recombinant; tags: N-terminal GST; dsDNA, one strand shown. In short, it runs like this: as §1

In another assay the target is ELF4 (Homo sapiens, UniProt Q99607 1-663). The note with it: protein: recombinant; tags: N-terminal GST; dsDNA, one strand shown. The procedure, abridged: as §1
Sequence of ELF4 (Q99607 whole entry): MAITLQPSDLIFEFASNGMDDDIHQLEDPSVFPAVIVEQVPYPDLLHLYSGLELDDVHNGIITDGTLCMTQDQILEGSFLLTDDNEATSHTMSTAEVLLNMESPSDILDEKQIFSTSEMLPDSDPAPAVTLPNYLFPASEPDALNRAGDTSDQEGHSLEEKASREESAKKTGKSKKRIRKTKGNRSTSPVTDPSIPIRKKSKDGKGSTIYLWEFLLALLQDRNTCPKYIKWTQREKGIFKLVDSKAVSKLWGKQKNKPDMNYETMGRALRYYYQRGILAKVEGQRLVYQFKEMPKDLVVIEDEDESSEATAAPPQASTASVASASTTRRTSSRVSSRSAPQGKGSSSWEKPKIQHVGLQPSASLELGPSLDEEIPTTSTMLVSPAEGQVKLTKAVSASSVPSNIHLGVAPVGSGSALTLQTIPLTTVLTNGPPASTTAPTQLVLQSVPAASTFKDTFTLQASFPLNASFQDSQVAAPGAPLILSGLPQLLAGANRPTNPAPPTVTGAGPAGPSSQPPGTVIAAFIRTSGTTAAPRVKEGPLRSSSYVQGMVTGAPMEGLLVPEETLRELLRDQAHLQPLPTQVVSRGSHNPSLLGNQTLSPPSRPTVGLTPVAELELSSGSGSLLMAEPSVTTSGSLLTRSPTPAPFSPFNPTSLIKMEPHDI
For another assay, the target named is T3, ELK4 (Homo sapiens, UniProt P28324-2 1-405).
T3 sequence: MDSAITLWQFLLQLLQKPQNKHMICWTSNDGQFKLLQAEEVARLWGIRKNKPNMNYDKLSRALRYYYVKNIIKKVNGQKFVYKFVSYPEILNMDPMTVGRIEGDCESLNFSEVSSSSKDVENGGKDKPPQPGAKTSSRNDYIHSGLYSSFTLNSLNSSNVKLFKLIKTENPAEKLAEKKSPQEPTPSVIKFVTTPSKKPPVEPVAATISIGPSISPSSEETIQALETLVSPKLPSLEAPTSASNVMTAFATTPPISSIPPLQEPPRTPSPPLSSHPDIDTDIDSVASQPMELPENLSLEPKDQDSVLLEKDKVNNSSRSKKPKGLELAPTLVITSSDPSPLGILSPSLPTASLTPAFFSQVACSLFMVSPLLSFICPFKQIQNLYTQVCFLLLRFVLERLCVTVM
To be noted: protein: recombinant; tags: N-terminal GST; dsDNA, one strand shown. The procedure, abridged: as §1

Another assay addresses T4, ETV2 (Homo sapiens, UniProt O00321 1-342).
T4 sequence: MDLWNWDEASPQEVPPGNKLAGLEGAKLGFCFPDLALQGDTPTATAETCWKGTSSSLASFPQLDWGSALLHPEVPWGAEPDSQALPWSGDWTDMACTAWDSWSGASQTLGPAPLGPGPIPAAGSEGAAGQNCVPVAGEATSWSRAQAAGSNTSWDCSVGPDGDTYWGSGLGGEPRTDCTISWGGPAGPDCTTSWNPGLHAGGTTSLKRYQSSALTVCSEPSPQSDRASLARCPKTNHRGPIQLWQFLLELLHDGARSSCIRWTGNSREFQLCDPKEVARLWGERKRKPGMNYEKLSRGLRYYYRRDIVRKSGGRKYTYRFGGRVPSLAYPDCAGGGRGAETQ
The note with it: protein: recombinant; tags: N-terminal GST; dsDNA, one strand shown. In short, it runs like this:
as §1

A further assay concerns the target T5, ELF3 (Homo sapiens, UniProt P78545 1-371).
T5 sequence: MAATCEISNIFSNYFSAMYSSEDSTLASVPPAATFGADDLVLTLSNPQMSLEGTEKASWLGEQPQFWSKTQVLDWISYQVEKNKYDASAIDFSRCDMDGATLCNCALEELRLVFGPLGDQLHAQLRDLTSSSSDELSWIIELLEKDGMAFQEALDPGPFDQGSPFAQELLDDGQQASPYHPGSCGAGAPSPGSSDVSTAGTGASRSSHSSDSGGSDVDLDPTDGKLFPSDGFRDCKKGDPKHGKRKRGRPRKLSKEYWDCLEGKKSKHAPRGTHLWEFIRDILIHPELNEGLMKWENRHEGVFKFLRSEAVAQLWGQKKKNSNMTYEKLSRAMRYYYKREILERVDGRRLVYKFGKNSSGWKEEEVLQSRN
The note with it: protein: recombinant; tags: N-terminal GST; dsDNA, one strand shown. In short, it runs like this: as §1

A further assay concerns the target CRX (Homo sapiens, UniProt O43186 1-299). The note with it: protein: recombinant; tags: N-terminal GST; dsDNA, one strand shown. In short, it runs like this: as §1
The target of another assay is ETV1 (Homo sapiens, UniProt P50549 1-477). To be noted: protein: recombinant; tags: N-terminal GST; dsDNA, one strand shown. The procedure, abridged:
as §1

A further assay deals with T6, ERF (Homo sapiens, UniProt P50548 1-548).
T6 sequence: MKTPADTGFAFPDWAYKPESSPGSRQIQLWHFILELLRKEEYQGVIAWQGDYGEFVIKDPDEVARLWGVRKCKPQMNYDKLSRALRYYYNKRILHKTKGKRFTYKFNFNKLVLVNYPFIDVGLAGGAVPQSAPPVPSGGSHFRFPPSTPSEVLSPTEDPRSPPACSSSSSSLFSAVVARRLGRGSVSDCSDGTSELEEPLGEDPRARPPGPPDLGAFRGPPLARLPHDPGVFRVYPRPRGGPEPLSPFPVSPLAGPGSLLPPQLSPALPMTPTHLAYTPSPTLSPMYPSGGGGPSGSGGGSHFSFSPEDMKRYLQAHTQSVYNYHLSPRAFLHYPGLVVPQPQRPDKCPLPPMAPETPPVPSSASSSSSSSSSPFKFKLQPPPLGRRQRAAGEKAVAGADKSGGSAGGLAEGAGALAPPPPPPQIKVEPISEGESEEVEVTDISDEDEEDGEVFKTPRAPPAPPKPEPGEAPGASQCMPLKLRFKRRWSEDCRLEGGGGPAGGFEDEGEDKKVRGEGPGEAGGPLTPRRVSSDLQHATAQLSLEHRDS
The note with it: protein: recombinant; tags: N-terminal GST; dsDNA, one strand shown. In short, it runs like this:
as §1

Another assay addresses T7, ETV3L (Homo sapiens, UniProt Q6ZN32 1-361).
T7 sequence: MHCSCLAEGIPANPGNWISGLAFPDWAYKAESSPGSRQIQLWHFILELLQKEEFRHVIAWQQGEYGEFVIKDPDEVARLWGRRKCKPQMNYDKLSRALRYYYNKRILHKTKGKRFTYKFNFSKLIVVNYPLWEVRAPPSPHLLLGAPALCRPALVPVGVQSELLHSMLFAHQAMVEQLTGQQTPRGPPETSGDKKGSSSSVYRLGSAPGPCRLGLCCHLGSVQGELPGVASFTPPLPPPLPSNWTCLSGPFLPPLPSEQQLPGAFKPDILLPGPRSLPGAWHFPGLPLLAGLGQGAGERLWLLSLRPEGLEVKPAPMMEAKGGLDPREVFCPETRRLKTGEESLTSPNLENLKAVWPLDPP
The note with it: protein: recombinant; tags: N-terminal GST; dsDNA, one strand shown. In short, it runs like this: as §1

The next assay has as its target T8, ETS2 (Homo sapiens, UniProt P15036 1-469).
T8 sequence: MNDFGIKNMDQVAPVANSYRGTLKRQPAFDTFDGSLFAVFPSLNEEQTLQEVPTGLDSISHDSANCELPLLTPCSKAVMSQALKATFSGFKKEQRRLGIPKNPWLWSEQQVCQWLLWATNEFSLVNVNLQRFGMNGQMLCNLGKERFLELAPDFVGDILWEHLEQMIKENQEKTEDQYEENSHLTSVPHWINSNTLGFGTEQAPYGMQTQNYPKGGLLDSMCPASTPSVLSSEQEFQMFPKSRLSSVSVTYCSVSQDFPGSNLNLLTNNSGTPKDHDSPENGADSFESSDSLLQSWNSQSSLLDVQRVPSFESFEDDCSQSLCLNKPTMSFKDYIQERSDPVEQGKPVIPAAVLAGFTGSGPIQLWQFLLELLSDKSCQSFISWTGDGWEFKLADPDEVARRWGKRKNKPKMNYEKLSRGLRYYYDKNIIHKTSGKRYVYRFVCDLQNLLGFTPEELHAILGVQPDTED
The note with it: protein: recombinant; tags: N-terminal GST; dsDNA, one strand shown. The procedure, abridged: as §1

The next assay has as its target T9, SPDEF (Homo sapiens, UniProt O95238 1-335).
T9 sequence: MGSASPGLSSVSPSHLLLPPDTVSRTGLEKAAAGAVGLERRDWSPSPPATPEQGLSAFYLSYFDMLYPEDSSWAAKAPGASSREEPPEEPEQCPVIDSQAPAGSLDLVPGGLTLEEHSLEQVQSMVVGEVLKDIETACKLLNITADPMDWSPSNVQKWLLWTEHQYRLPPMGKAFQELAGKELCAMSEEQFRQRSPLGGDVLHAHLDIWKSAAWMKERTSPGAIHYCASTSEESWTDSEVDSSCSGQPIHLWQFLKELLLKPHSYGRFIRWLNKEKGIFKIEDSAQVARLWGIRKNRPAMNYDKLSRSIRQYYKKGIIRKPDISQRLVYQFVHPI
The note with it: protein: recombinant; tags: N-terminal GST; dsDNA, one strand shown. In short, it runs like this: as §1

Another assay has as its target T10, ETV7 (Homo sapiens, UniProt Q9Y603 1-341).
T10 sequence: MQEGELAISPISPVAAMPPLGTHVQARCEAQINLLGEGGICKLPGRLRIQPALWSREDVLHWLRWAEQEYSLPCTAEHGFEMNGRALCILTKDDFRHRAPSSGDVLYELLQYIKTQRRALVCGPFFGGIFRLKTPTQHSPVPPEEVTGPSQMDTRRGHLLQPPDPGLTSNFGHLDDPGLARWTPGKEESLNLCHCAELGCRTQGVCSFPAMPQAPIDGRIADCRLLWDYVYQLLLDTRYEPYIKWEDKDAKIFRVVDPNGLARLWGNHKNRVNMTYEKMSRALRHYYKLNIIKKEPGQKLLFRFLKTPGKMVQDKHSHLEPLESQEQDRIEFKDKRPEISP
The note with it: protein: recombinant; tags: N-terminal GST; dsDNA, one strand shown. In short, it runs like this:
as §1

Another assay addresses T11, ELF5 (Homo sapiens, UniProt Q9UKW6-2 1-255).
T11 sequence: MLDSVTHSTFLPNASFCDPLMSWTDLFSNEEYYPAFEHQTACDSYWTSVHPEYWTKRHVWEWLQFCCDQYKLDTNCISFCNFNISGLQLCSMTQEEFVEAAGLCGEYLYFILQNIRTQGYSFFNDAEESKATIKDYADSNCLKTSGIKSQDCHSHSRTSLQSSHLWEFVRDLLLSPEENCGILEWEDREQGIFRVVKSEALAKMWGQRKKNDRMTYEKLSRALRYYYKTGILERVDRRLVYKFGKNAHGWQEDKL
To be noted: protein: recombinant; tags: N-terminal GST; dsDNA, one strand shown. In short, it runs like this:
as §1

For another assay, the target named is T12, ETV3 (Homo sapiens, UniProt P41162-2 1-143).
T12 sequence: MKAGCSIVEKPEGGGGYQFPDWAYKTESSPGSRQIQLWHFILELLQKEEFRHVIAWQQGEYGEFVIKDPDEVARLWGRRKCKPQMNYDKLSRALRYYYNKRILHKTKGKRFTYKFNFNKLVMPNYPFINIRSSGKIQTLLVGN
The note with it: protein: recombinant; tags: N-terminal GST; dsDNA, one strand shown. The procedure, abridged: as §1

A further assay has as its target ETV6 (Homo sapiens, UniProt P41212 1-452). The note with it: protein: recombinant; tags: N-terminal GST; dsDNA, one strand shown. In short, it runs like this:
as §1

Sequence of CRX (O43186 whole entry): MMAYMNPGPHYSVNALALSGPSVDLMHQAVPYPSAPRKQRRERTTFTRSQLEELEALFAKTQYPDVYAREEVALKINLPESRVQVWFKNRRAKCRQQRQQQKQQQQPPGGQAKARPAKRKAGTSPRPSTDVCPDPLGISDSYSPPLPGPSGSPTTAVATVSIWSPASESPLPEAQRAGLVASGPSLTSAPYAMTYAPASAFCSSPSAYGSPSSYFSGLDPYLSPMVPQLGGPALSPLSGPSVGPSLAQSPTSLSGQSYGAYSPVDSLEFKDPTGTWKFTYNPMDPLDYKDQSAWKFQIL
Sequence of ETV5 (P41161 whole entry): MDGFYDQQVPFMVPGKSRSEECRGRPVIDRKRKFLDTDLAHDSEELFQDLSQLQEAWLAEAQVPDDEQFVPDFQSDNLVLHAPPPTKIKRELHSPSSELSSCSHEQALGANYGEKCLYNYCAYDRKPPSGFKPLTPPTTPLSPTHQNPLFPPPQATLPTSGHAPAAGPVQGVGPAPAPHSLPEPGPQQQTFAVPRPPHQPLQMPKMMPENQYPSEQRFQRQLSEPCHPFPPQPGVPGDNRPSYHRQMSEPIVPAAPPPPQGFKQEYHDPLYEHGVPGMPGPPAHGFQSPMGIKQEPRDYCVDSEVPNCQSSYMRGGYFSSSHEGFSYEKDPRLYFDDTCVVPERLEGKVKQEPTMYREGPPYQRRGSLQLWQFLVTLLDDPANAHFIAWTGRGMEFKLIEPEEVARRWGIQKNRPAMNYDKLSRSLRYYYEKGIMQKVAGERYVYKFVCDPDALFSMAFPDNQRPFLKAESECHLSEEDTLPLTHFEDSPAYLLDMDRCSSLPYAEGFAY
Sequence of ETV1 (P50549 whole entry): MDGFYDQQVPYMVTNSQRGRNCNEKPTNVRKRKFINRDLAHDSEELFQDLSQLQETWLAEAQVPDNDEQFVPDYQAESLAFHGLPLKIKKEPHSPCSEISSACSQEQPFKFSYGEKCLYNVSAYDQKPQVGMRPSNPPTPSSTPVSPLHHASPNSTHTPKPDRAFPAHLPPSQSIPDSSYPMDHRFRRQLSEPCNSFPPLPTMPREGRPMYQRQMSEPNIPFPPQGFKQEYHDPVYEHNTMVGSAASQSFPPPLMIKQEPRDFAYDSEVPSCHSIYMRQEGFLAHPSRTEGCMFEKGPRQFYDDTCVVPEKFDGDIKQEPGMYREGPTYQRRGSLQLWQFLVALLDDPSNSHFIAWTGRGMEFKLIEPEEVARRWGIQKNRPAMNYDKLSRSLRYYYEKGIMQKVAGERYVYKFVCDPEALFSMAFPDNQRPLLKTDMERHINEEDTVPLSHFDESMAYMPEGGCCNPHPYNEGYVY
Sequence of ETV6 (P41212 whole entry): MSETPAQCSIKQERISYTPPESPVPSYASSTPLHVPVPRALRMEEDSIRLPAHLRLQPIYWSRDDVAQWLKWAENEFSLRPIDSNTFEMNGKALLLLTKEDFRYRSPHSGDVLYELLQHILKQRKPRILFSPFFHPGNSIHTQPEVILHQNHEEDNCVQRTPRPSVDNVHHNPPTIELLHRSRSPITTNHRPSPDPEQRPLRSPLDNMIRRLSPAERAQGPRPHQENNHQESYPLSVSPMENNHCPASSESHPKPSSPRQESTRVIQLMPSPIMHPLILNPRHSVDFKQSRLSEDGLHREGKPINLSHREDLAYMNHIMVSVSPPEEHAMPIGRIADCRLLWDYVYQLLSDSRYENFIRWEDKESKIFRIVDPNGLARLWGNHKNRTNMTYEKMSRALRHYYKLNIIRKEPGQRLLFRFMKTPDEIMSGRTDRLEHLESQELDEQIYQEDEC
Sequence of HSF1 (Q00613 whole entry): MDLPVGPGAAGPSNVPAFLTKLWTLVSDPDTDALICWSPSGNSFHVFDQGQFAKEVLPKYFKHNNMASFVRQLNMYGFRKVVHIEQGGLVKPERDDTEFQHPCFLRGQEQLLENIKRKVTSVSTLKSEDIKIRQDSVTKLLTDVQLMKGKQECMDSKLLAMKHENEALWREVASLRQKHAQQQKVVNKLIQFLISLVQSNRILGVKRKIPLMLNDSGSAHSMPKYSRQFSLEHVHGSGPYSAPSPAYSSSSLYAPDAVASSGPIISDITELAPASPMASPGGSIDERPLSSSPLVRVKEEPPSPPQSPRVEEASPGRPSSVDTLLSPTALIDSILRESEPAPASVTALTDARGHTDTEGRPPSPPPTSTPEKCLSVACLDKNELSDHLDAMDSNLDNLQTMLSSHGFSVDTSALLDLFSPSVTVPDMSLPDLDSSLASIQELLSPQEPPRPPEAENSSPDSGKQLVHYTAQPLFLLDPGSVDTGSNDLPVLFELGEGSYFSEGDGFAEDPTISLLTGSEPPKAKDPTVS

Turning to ATTTGG, the binding signal with FEV is 1.4 fold enrichment (6-mer frequency, TF over GST control); with ETV5, 1.36 fold enrichment (6-mer frequency, TF over GST control); in the assay with HSF1, 1.5 fold enrichment (6-mer frequency, TF over GST control); with SPIC, 1.34 fold enrichment (6-mer frequency, TF over GST control); with ELF4, 1.26 fold enrichment (6-mer frequency, TF over GST control); with ELK4 it was 1.43 fold enrichment (6-mer frequency, TF over GST control). The binding signal with ETV2 was 1.37 fold enrichment (6-mer frequency, TF over GST control); with ELF3 it was 1.44 fold enrichment (6-mer frequency, TF over GST control); with CRX it was 1.73 fold enrichment (6-mer frequency, TF over GST control); in the assay with ETV1 it was 1.36 fold enrichment (6-mer frequency, TF over GST control); with ERF, 1.54 fold enrichment (6-mer frequency, TF over GST control); with ETV3L, 1.46 fold enrichment (6-mer frequency, TF over GST control). For the same sequence, the binding signal with ETS2 is 1.38 fold enrichment (6-mer frequency, TF over GST control); with SPDEF it was 1.34 fold enrichment (6-mer frequency, TF over GST control); with ETV7, 1.41 fold enrichment (6-mer frequency, TF over GST control); with ELF5, 1.37 fold enrichment (6-mer frequency, TF over GST control); with ETV3, 1.35 fold enrichment (6-mer frequency, TF over GST control); with ETV6 it was 1.45 fold enrichment (6-mer frequency, TF over GST control).
